These results are taken from the supplement of paper PMC13380429.

In the experiment the test system is Vero E6 infected with SARS-CoV-2. The experiment can be described thus: morphology score (similarity to uninfected cells); higher = more like uninfected cells. The conditions noted are these: 24 h.
As to `C=CC(=O)N1CCC(Oc2cc3c(Nc4ccc(Cl)c(Cl)c4F)ncnc3cc2OC)CC1` [poziotinib] (10 µM), the morphology score is -0.0962.

As for `C[C@H](CCC(=O)O)[C@H]1CC[C@H]2[C@@H]3C[C@H](O)[C@@H]4C[C@H](O)CC[C@]4(C)[C@H]3CC[C@]12C` [Hyodeoxycholic acid (HDCA)] (10 µM), the morphology score worked out at 0.109.

`CCC1(c2c[nH]cn2)Cc2ccccc2C1` [atipamezole] (10 µM): the morphology score was -0.114.

Molecule `O=C(O)c1ccc(OCCn2ccnc2)cc1` [dazoxiben] (10 µM) registered a morphology score of 0.196.

`CCCn1c(=O)c2nc(-c3ccccc3)[nH]c2n(CCC)c1=O` [1,3-dipropyl-8-phenylxanthine] (10 µM) registered a morphology score of 0.102.

`COC(=O)c1ccc2c(c1)nc(NC(=O)c1ccccc1)n2CCCc1ccccc1` (10 µM): the morphology score came out at 0.0334.

The molecule `CC(=O)NCCCCCC(=O)O` [acexamic-acid] (10 µM) had a morphology score of -0.0574.

`Cc1cccc(C)c1-n1c(=O)c2cnc(Nc3ccc(N4CCN(C)CC4)cc3)nc2n2c3ccccc3nc12` (0.833333 µM) displayed a morphology score of -0.0551.

In the case of `NCCCS(=O)(=O)O` [tramiprosate] (10 µM), the morphology score worked out at 0.072.

On to `C=CCOc1ccccc1OCC(O)CNC(C)C` (stereo not given) [oxprenolol] (10 µM), for which the morphology score was -0.183.

As to `Cc1cccc(C)c1NC(=O)[C@@H](C)N` [tocainide] (10 µM), the morphology score was -0.0832.

Molecule `CC(C)C[C@H](NC(=O)[C@@H](COC(C)(C)C)NC(=O)[C@H](Cc1ccc(O)cc1)NC(=O)[C@H](CO)NC(=O)[C@H](Cc1c[nH]c2ccccc12)NC(=O)[C@H](Cc1cnc[nH]1)NC(=O)[C@@H]1CCC(=O)N1)C(=O)N[C@@H](CCCNC(=N)N)C(=O)N1CCC[C@H]1C(=O)NNC(N)=O` [goserelin-acetate] (10 µM) showed a morphology score of 0.0827.

`COc1cc(NC(=O)c2cccc(-n3cc(NC(=O)Nc4cccc(C)c4)cn3)c2)cc(OC)c1OC` (10 µM) returned a morphology score of -0.0791.

`CO/N=C(\C(=O)N[C@@H]1C(=O)N2C(C(=O)O)=C(CSC(=O)c3ccco3)CS[C@H]12)c1csc(N)n1` (10 µM): the morphology score was found to be 0.156.

Molecule `O=C(Nc1ccc(C(=O)O)c(O)c1)c1ccccc1` [benzoylpas] (10 µM) had a morphology score of 0.206.

In turn, `C=CC[C@@H]1/C=C(\C)C[C@H](C)C[C@H](OC)[C@H]2O[C@@](O)(C(=O)C(=O)N3CCCC[C@H]3C(=O)O[C@H](/C(C)=C/[C@@H]3CC[C@@H](O)[C@H](OC)C3)[C@H](C)[C@@H](O)CC1=O)[C@H](C)C[C@@H]2OC` [tacrolimus] (10 µM) came in with a morphology score of 0.199.

Molecule `COc1ccc(CCNCc2ccc(OCc3ccc(Cl)nc3)c(OC)c2)cc1OC` (10 µM) displayed a morphology score of 0.078.

In turn, `COc1ccc2[nH]cc(CCNC(C)=O)c2c1` [melatonin] (10 µM) came in with a morphology score of 0.0444.

The molecule `CC1=C(C(=O)OC2CCCCC2)C(c2ccc([N+](=O)[O-])cc2)C2=C(CC(C)(C)CC2=O)N1` (stereo not given) (0.833333 µM) gave a morphology score of -0.0965.

On to `Cc1nnsc1C(=O)Nc1ccc(-n2nc(C(F)(F)F)cc2C(F)(F)F)cc1` (10 µM), for which the morphology score was -0.0783.

In turn, `CN1C(=O)/C(=C2/C(=O)Nc3ccccc32)c2ccccc21` [meisoindigo] (0.833333 µM) registered a morphology score of 0.0882.

`CC(C)[C@H](NS(=O)(=O)c1ccc(-c2ccc(Br)cc2)cc1)C(=O)O` (10 µM): the morphology score is -0.0577.

`CN1c2cc3c(cc2N=C(c2ccc(C(=O)O)cc2)c2ccccc21)C(C)(C)CCC3(C)C` (0.833333 µM) yielded a morphology score of -0.141.

`CCCCc1cc2ccccc2c(OCCN(C)C)n1` [dimethisoquin] (10 µM) yielded a morphology score of 0.41.

Turning to `C[C@@H]1CC[C@@]2(OC1)O[C@H]1C[C@H]3[C@@H]4CC=C5C[C@@H](O[C@@H]6O[C@H](CO)[C@@H](O[C@@H]7O[C@@H](C)[C@H](O)[C@@H](O)[C@H]7O)[C@H](O)[C@H]6O[C@@H]6O[C@@H](C)[C@H](O)[C@@H](O)[C@H]6O)CC[C@]5(C)[C@H]4CC[C@]3(C)[C@H]1[C@@H]2C` [dioscin] (10 µM), the morphology score worked out at 0.0193.

Molecule `O=C(O)CCCO` (10 µM) yielded a morphology score of 0.0908.

As to `COc1ccc(Nc2nccc(NCCO)n2)cc1` [cardiogenol-C] (10 µM), the morphology score amounted to 0.0849.

On to `O=Nc1ccc(O)c2ncccc12` (10 µM), for which the morphology score is -0.131.

In turn, `CCC(=O)O[C@@H](O[P@@](=O)(CCCCc1ccccc1)CC(=O)N1C[C@H](C2CCCCC2)C[C@H]1C(=O)O)C(C)C` [fosinopril] (10 µM) had a morphology score of -0.0286.

Turning to `Cc1ccc(C(=O)c2cc(O)c(O)c([N+](=O)[O-])c2)cc1` [tolcapone] (10 µM), the morphology score is 0.192.

Turning to `CO[C@H]1C[C@H](O[C@@H]2/C(C)=C/C[C@@H]3C[C@@H](C[C@]4(CC[C@H](C)[C@@H](C5CCCCC5)O4)O3)OC(=O)[C@@H]3C=C(C)/C(=N/O)[C@H]4OC/C(=C\C=C\[C@@H]2C)[C@]43O)O[C@@H](C)[C@@H]1O` [selamectin] (10 µM), the morphology score came to 0.602.

Take `O=c1[nH]nc2c3c(cccc13)N=C(CN1Cc3ccccc3C1)N2` (10 µM): the morphology score was 0.219.

For the molecule `CN(CC[C@@H](Oc1ccc(-c2ccccc2)cc1)c1ccc(F)cc1)CC(=O)O` (10 µM), the morphology score came out at 0.036.

Molecule `C[C@H]1[C@H](OC(=O)CCC(=O)O)O[C@@H]2O[C@@]3(C)CC[C@H]4[C@H](C)CC[C@@H]1[C@@]24OO3` [artesunate] (0.833333 µM) yielded a morphology score of 0.157.

In turn, `Cc1ccccc1C(=O)Nc1ccc(C(=O)N2CCCC(N(C)C)c3ccccc32)cc1` (stereo not given) [mozavaptan] (0.833333 µM) showed a morphology score of 0.0205.

`CCC(=O)[C@@]1(C)[C@H](C)C[C@H]2[C@@H]3CCC4=CC(=O)C=C[C@]4(C)[C@H]3[C@@H](O)C[C@@]21C` [rimexolone] (10 µM) showed a morphology score of 0.134.

With `CC(C)[C@@H](C)/C=C/[C@@H](C)[C@H]1CC[C@H]2/C(=C/C=C3\C[C@@H](O)CC[C@@H]3C)CCC[C@]12C` [dihydrotachysterol] (10 µM), the morphology score was found to be 0.121.

`CCOc1ccccc1OC(c1ccccc1)C1CNCCO1` (stereo not given) [reboxetine] (10 µM) gave a morphology score of -0.0871.

The molecule `CCCN1CCC[C@@H]2Cc3n[nH]cc3C[C@H]21` [quinpirol-(-)] (10 µM) had a morphology score of 0.203.

Molecule `C[C@H]1C[C@@H]2[C@H]([C@@H](O)C[C@@]3(C)[C@H]2CC[C@]3(O)C(=O)CO)[C@@]2(C)C=CC(=O)C=C12` [methylprednisolone] (10 µM) returned a morphology score of -0.0624.
